ELG1 genotoxic = qHTS screen for small molecules that induce genotoxicity in human embryonic kidney (HEK293T) cells expressing luciferase-tagged ELG1; HEK293T ELG1-luciferase reporter, luminescence, 16 h; actives 1.3% (n = 330,000); Potency, µM (doses to about 46 µM), for inactives: at the top dose activity change, positive = activation, hits mostly activators; further: % of control where 0% means no effect; nearly all actives have a fitted effect of over 60% in size
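Genotoxic stress is detected as increased luminescence from luciferase-tagged ELG1 in HEK293T cells, measured with ONE-Glo after a 16 hr treatment at 37 °C.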
p53 reactivation = qHTS assay for re-activators of p53 using a Luc reporter; H1299 p53-A138V BP100-luciferase reporter, luminescence, 24 h; Potency, µM (top dose mostly 92.2 µM), without a hit: at the highest dose activity change, positive = activation, most hits filed as activators; actives 0.063% (n = 320,000); AID 504706, 2011; further: % of control where 0% means no effect; nearly all actives have a fitted effect of over 45% in size
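H1299 (p53-null), stable ts p53-A138V + BP100-Luc; 1000 cells/well, Opti-MEM/10% FBS; cpd 4 pt, 1:5; 24 h, 37 deg C, 5% CO2; detection reagent 10 min RT; luminescence.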
Rab9 promoter act = qHTS Assay for Rab9 Promoter Activators; Huh7 Rab9 promoter-luciferase reporter, luminescence, 24 h; Potency, µM (highest dose often 9.22 µM), without a hit: at the highest dose activation, negative = inhibition, most hits filed as activators; actives 2.8% (n = 320,000); AID 485297, 2010; further: % of control where 0% means no effect; nearly all actives have a fitted effect of over 60% in size
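Huh7 reporter line, Rab9 promoter upstream of luciferase. Compound exposure 24 h at 37 °C in reduced-serum medium with 10% FBS. Read-out: luminescence.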
FLuc counter = qHTS profiling assay for firefly luciferase inhibitor/activator using purifed enzyme and Km concentrations of substrates (counterscreen for miR-21 project); Potency, µM (doses to about 57.5 µM), inactives show at the top dose activity change, negative = inhibition, actives largely listed as inhibitors; actives 6.9% (n = 360,000); purified FLuc, Km substrates, luminescence inhibition; AID 588342, 2011; Luciferin 4-monooxygenase (Photinus pyralis), P08659;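 further: plate controls were vehicle for no effect and reference inhibitor for full effect; nearly all actives have a fitted effect of over 55% in size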
Target sequence (P08659 whole entry, looked up): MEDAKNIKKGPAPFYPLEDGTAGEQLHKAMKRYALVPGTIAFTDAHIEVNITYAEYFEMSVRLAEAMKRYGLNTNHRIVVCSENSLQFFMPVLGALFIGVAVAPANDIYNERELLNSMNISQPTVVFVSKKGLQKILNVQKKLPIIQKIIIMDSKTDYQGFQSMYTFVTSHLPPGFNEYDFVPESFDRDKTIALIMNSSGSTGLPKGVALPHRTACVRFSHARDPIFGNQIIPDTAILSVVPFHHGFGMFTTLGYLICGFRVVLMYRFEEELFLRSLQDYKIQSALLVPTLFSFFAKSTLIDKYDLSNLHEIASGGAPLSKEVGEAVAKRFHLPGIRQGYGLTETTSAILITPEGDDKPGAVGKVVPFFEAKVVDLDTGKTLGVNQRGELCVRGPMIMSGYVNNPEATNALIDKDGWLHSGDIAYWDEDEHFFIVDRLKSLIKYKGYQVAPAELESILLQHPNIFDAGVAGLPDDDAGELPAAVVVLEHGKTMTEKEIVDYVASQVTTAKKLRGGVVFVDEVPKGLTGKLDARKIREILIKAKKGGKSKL
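Purified P. pyralis luciferase (10nM final) with 10uM D-luciferin and 10uM ATP (Km levels) in 50mM Tris acetate pH 7.5, 10mM Mg acetate, 0.01% Tween-20, 0.05% BSA; qHTS 6-point titration, ~60 µM downward; luminescence read.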
NPC1 promoter act = qHTS Assay for NPC1 Promoter Activators. Huh7 NPC1 promoter luciferase reporter, 24 h. Potency, µM (doses to about 9.22 µM), inactives show at the top dose activation, most hits filed as activators. actives 2.4% (n = 320,000). AID 485313, 2010; further: % of control where 0% means no effect; nearly all actives have a fitted effect of over 60% in size
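Quantitative HTS used a cell-based reporter: Huh7 cells stably bearing the NPC1 promoter upstream of luciferase were treated with compounds for 24 h, and promoter activation was read as luminescence.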
SMN2 splice up = qHTS Assay for Enhancers of SMN2 Splice Variant Expression | HEK293 SMN2-luciferase splicing reporter, luminescence, 30-36 h | AID 1458, 2008 | actives 2.8% (n = 210,000) | Potency, µM (titrated, usually from 46.1 µM), inactives show at the highest dose activity change, positive = activation, most hits filed as activators; further: % of control where 0% means no effect; nearly all actives have a fitted effect of over 55% in size
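qHTS luciferase splicing reporter: luminescence rises when SMN2 exon 7 is included in transfected HEK293 cells. Compound exposure lasted 30-36 h at 37C, with 4.5 mM final sodium butyrate as control, followed by a ONE-Glo read.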
* = called active by the depositor; ? = inconclusive; nt = no result given; [ ] = dose if it differs, or a comment. Compounds with a hit are over-represented: about 7.4% of the library has one in this group of screens. The call rests on the fitted dose curve; in most records, active means well fitted curve in the direction sought with a large enough effect; inconclusive means small, poorly fitted or top-dose-only effect, or another doubt; inactive means no such curve, though single readings can be large; an effect the other way counts as inactive or inconclusive. Potency means the concentration at half of the fitted maximal effect.

SMILES	ELG1 genotoxic	p53 reactivation	Rab9 promoter act	FLuc counter	NPC1 promoter act	SMN2 splice up
CC(C)(C)c1csc(N/N=C/c2cccnc2)n1	?	18%	3.2µM*	12µM*	?	?
Cc1c(CC(=O)NCCCCCC(=O)O)c(=O)oc2c(C)c3oc4c(c3cc12)CCCC4	1%	4%	5%	?	0%	nt
O=C(O)c1cc(N/N=C/c2cccc3ccccc23)ccc1Cl	?	?	1.4µM*	7.6µM*	0.79µM*	nt
Cc1ccc(C(=O)Nc2sc(C)c(-c3ccccc3)c2C(N)=O)cc1[N+](=O)[O-]	2.9µM*	?	16%	3.4µM*	17%	-49%
O=C(COC(=O)c1nc(Cl)c(Cl)c(Cl)c1Cl)c1ccc[nH]1	?	-7%	0%	4%	4%	nt
Cc1cc(-c2ccc(Br)cc2)n[nH]1	?	-2%	?	19µM*	?	?
CC(=O)OC1CC2C(C)(C)C(O)C=C[C@@]2(C)C2CC[C@@]3(C)C(c4ccoc4)OC(=O)C4OC43[C@]12C (stereo not given in full)	nt	nt	nt	nt	nt	-2%
O=C(Cc1csc(NC(=O)Nc2cccc(Cl)c2)n1)NC1CCCC1	-6%	17%	1%	?	26%	nt
C=COC(=O)c1sc2nc(C)cc(C)c2c1N	5%	4%	24%	?	24%	nt
Cc1nnc(NC(=O)c2cccc(Br)c2)s1	?	10%	5%	?	23%	-9%
COc1ccc(C(C)(C)NC(=O)C2CCC(=O)N(C3CC3)C2)cc1OC (stereo not given)	7%	2%	-3%	7%	-7%	nt
CCCn1cnc2cc(NCc3cccc(OC)c3)ccc21	16%	5%	?	17µM*	?	13µM*
CC(C)(C)c1cc(OC(=O)c2ccccc2F)ccc1O	-1%	6%	-2%	27µM*	1%	nt
O=C(Nc1cccc(F)c1)Nc1ccccn1	26%	17%	2.8µM*	13µM*	3.2µM*	23%
CCCCOc1ccc(C(=O)Nc2ccc(S(=O)(=O)Nc3onc(C)c3C)cc2)cc1	0%	-12%	-6%	17µM*	-7%	nt
CCc1ccc(NC(=O)CCC(=O)c2ccccc2)cc1	3%	-3%	-6%	13µM*	0%	nt
CCOC(=O)/C(C#N)=C/c1cc(C)n(-c2ccc(Br)cc2)c1C	8%	-1%	-5%	3%	0%	-17%
COc1ccc2nc(NC(=O)CSc3nc4cccnc4n3C)sc2c1	-4%	1%	-1%	-3%	-4%	-43%
O=C(OC1CCCCC1)c1cc2ccccc2oc1=O	?	?	?	7.6µM*	?	nt
COc1ccccc1Oc1ccc2c(c1)C(=O)N(c1ccccc1)C2=O	-1%	20%	1%	9.5µM*	-6%	-15%
COc1cc(OC)cc(-c2nnc(SCc3c(F)cccc3Cl)o2)c1	?	12%	3.5µM*	?	3.2µM*	21%
CCOc1cc(-c2ccccc2)nc(N)n1	22%	?	?	?	?	0%
O=C(Nc1ccc(N2CCCCC2)c(Cl)c1)c1ccc(N2CCOCC2)c([N+](=O)[O-])c1	-9%	-3%	-4%	?	-3%	-31%
CN1C(=O)C(C)(C)c2cc(S(=O)(=O)N3CCCC3C(=O)Nc3ccc(F)cc3)ccc21 (stereo not given)	nt	nt	nt	-2%	nt	nt
CCOC(=O)CN/C=C(\C#N)c1ccccc1	2%	2%	-1%	?	0%	-8%
SMILES	ELG1 genotoxic	p53 reactivation	Rab9 promoter act	FLuc counter	NPC1 promoter act	SMN2 splice up
O/C(=C\c1ccc2ccccc2n1)c1ccncc1	?	?	1.4µM*	2.4µM*	2.5µM*	nt
COc1ccc(-c2cc(C(=O)N/N=C(\C)c3cccnc3)c3ccccc3n2)cc1	?	8%	?	0.67µM*	?	nt
COc1ccc(S(=O)(=O)Nc2cc(C)ccn2)cc1	0%	-6%	-1%	6%	-7%	17%
N/C(=N\OC(=O)c1cccc(Cl)c1)c1ccncc1	?	15%	23%	19µM*	17%	nt
Cc1cc(C)nc(NS(=O)(=O)c2ccc(NC(=O)COc3ccc(C(C)(C)C)cc3)cc2)n1	nt	nt	nt	11µM*	nt	-9%
COc1ccccc1NC(=O)NC1CCCCCCC1	-3%	22%	2%	13µM*	-2%	nt
O=C(CSc1nnc(NC(=O)C2CC2)s1)NCc1ccc(F)cc1	?	3%	6%	-2%	-1%	nt
COc1cccc(NC(=O)Cn2c(=O)ccc3cc(S(=O)(=O)N4CCC(C)CC4)ccc32)c1	nt	nt	nt	1%	nt	nt
CCOC(=O)C1(Cc2cccc(OC)c2)CCCN(Cc2cc(OC)c(O)c(OC)c2)C1 (stereo not given)	-4%	4%	7%	-3%	4%	nt
CCC(=O)Nc1cccc(-n2nnnc2SCC(=O)c2ccc(C)c(C)c2)c1	12%	?	17%	15µM*	17%	-10%
CC(C)NC(=O)Cn1nc(N2CCN(c3ccccc3)CC2)ccc1=O	nt	nt	nt	-2%	nt	nt
COc1ccc(NC(=O)COc2ccc(C)cc2)c([N+](=O)[O-])c1	21µM*	4%	?	?	2.8µM*	0%
CC1=CN2C(=N)/C(=C/c3ccco3)C(=O)N=C2S1	?	?	1.8µM*	1.5µM*	2.5µM*	3.5µM*
Cc1ccc(Nc2ncnc3c2nc2n3CCCC2)c(Br)c1	nt	nt	nt	3.8µM*	nt	nt
O=C(Nc1nc2ccccc2s1)c1ccccc1	1µM*	?	0.45µM*	1.7µM*	1µM*	3.5µM*
O=C(CSc1nc2cc(Cl)ccc2o1)c1cccs1	?	?	12%	19µM*	9%	3%
O=C(CSc1nccc(=O)[nH]1)Nc1ccc2c(c1)OCCO2	15µM*	?	2.2µM*	11µM*	2.2µM*	nt
O=C(c1cnccn1)N1CCC2(CCCN(c3cccc(-c4ccccc4)c3)C2)CC1	nt	nt	nt	nt	nt	-41%
COc1cccc(-c2nc(CS(=O)CC(=O)N3CCN(c4cccc(C(F)(F)F)c4)CC3)c(C)o2)c1 (stereo not given)	nt	nt	nt	2%	nt	nt
O=C(NNC(=O)c1cc2ccccc2o1)c1ccncc1	4%	6%	nt	nt	nt	nt

Compound activity: PubChem BioAssay, National Center for Advancing Translational Sciences (NCATS)
